GASC-1 inh: human JMJD2C demethylase inhibition | Q9H3R0 | GST-JMJD2C(1-420) H3K9me3 demethylation, DELFIA europium | inhibition, % at 2.35 µM | hit rate 0.069% among 330,000 | AID 2099;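 active = more than half of a compound's replicate wells show inhibition beyond 50%, single wells judged on their own value; inconclusive = some, but no more than half, of replicates pass 50% inhibition; inactive = no replicate passes 50% inhibition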;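 also: signal counts dimethyl H3K9 product captured on neutravidin plate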
Target sequence (Q9H3R0 1-420 limits assumed): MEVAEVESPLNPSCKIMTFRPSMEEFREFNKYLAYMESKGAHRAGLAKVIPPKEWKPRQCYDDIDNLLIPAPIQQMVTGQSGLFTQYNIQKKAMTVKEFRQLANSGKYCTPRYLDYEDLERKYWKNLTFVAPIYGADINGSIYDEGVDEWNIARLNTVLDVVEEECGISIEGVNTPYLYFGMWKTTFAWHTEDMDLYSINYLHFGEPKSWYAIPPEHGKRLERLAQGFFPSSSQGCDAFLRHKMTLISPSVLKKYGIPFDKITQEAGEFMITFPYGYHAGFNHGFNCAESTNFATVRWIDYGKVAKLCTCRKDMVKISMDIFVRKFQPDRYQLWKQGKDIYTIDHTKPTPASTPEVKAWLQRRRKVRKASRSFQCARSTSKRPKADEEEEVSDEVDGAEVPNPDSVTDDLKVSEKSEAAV
SMARCA2 activ: increases SMARCA2 function in MMTV reporter cells; MG213 cells, MMTV-luciferase reporter, dexamethasone, overnight; hit rate 1% among 370,000; activation, % at 9.1 µM; in the data active = activation above about 7.8%
beta cell repl: induces beta-cell replication in MIN6 cells. MIN6 cells proliferation, ATPlite luminescence, 48 h; cells starved in 0.2% serum; 100% = growth in 10% serum. proliferation, % at 10 µM. hit rate 0.29% among 330,000;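 active = compounds whose signal lies at least 3.5 SD above the mean of all wells on their plate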
ALR inh: blocks human ALR sulfhydryl oxidase activity | purified ALR, DTT oxidation, H2O2 HRP-luminol luminescence | inhibition, % (no concentration beside the values) | hit rate 3.8% among 290,000 | AID 485317 | P55789;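 active = mean replicate inhibition above about 79%, with every replicate also reaching it, limit read from the data; inconclusive = only one of the two criteria met; inactive = mean below limit and not every replicate reaching it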
Target sequence (P55789 whole entry, looked up): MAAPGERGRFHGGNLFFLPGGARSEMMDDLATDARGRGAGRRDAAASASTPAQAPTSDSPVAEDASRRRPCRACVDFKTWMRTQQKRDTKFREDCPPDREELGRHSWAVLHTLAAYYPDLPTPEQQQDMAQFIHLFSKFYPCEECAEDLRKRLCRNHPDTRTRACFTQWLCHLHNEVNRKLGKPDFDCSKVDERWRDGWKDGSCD
Exocytosis inh: blocks lytic granule exocytosis | TALL-104 LAMP-1 surface exposure, flow cytometry; cells stimulated with thapsigargin and PMA | inhibition, % at 10 µM | hit rate 0.66% among 360,000 | AID 651702;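 active = inhibition above about 55%, limit read from the data; inconclusive = no clear call, values can overlap the other calls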
PfM18AAP inh: PfM18AAP enzyme inhibition; recombinant PfM18AAP, H-Glu-NHMec fluorogenic cleavage; inhibition, % at 7.35 µM; hit rate 1.2% among 290,000;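 active = inhibition above the campaign mean inhibition over all tested compounds plus 3 SD, cut at about 28% in these data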
Numbers stand for hits; 0 = inactive; ? = inconclusive; - = no result given. A selection: hits, their analogues and other compounds. The true share with any hit is near 5.4%.

SMILES	GASC-1 inh	SMARCA2 activ	beta cell repl	ALR inh	Exocytosis inh	PfM18AAP inh
CCn1c(CN2c3ccccc3Sc3ccccc32)n[nH]c1=S	0	0	0	98	0	0
N=c1c(C(=O)NCc2ccco2)cc2c(=O)n3ccccc3nc2n1Cc1ccccc1	0	0	0	-	0	0
CC(C)n1cc(/C=N/Nc2ccc(C(=O)O)cc2)c2ccccc21	0	0	0	100	0	0
Oc1csc(Cc2nc(-c3ccc(Br)cc3)cs2)n1	0	0	0	0	0	0
O=C(N[C@H](Cc1ccccc1)C(=O)NC1CCCCC1)[C@H]1O[C@@H](n2ccc(=O)[nH]c2=O)[C@H](O)[C@@H]1O	-	0	-	-	-	-
O=C(c1ccccc1N1CCOCC1)N1CCCC(Nc2ccc(F)cc2)C1 (configuration not stated)	0	0	0	98	0	0
O=c1[nH]c(=O)n(Cc2ccco2)c2c1C(C(F)(F)F)(C(F)(F)F)N=C(CCc1ccccc1)N2	0	0	0	-	0	0
COC(=O)/C(=N/Nc1ccc(C)cc1)N1CCCc2ccccc21	0	0	0	99	0	0
CCOC(=O)c1cnc2c3c(noc13)CCC2	-	0	-	-	-	-
CC(O)CC(=O)OC[C@]12CC[C@H]3[C@@](C)(CC[C@H]4C(C)(C)CCC[C@]34C)[C@@H]1CC(C1=CC(=O)OC1O)O2 (some centres not stated)	-	0	-	-	56	-
O=C(Nc1ccccc1O)c1cccc(S(=O)(=O)Nc2ccccc2O)c1	0	0	0	99	0	-
CN(C)S(=O)(=O)c1ccc(C(=O)NC(=O)CSc2ccccc2)cc1	0	0	0	0	0	0
COc1cccc(C(=O)CSc2nnc(-c3ccco3)n2CC2CCCO2)c1 (configuration not stated)	0	0	0	91	0	0
Cc1cccc(C)c1NC(=O)Cn1nnc(-c2ccncc2)n1	-	0	-	-	-	-
O=C(NNc1nc2cc3c(cc2s1)OCO3)c1cccc(F)c1	0	0	0	0	0	0
COc1ccc(C(=O)Nc2ccccc2C(=O)Nc2ccccc2C(=O)O)cc1	0	0	0	97.8	0	0
COCCCNC(=O)CSc1c2c(nc3ccc(Cl)cc13)CCCC2	0	0	0	98.5	0	0
N#CCC(=O)Nc1nc(-c2ccc3c(c2)OCCO3)cs1	0	0	0	99.5	0	0
Fc1ccc(OCc2cc(-c3ccccc3)no2)cc1	0	0	0	0	0	0
Cc1ccc2cc(/C=C/C(=O)c3ccco3)c(Cl)nc2c1	0	0	0	0	94.9	0
CC(C)c1ccc(CNc2ccc(N3CCOCC3)cc2)cc1	0	0	0	99	0	0
Cc1cc(N2CCNC[C@@H]2C)ccc1N1CCN(Cc2ccccc2)[C@@H](C)C1	-	0	-	-	-	-
CCOC(=O)CC[C@@]1(C(=O)OCC)C[C@@H](CC(=O)NCc2ccc(C)o2)C(=O)N2CCCC=C21	-	0	-	-	-	-
CC(C)NC(=O)CC1Nc2c3ccccc3nc(=S)n2C1=O (configuration not stated)	0	0	0	88.2	0	0
Nc1nnc(-c2cc3ccccc3oc2=O)s1	0	7.9	0	-	0	0
SMILES	GASC-1 inh	SMARCA2 activ	beta cell repl	ALR inh	Exocytosis inh	PfM18AAP inh
O=C(C(=O)N1CCC(CNS(=O)(=O)c2ccccc2OC(F)(F)F)CC1)c1cc2ccccc2o1	-	0	-	-	-	-
O=C(N[C@H]1C[C@@H]2O[C@@H](CO)CC[C@@H]2O[C@@H]1CCc1ccc(-c2cccnc2)cc1)c1cccc(F)c1	-	0	-	-	-	-
O=c1cc(N=Nc2ccc(Cl)cc2)[nH]c(=O)[nH]1	0	0	-	0	77	70
CCCCCCC(=O)N(O)C1CC(=O)N(c2ccc(Br)cc2)C1=O (configuration not stated)	0	0	0	0	103	0
CCOC(=O)c1ccc(CSC(=N)N)o1	0	0	0	98.9	0	0
CC(=O)Nc1ccc(S[C@@H](CCN2CC[C@H](O)CCC2=O)c2ccccc2)cc1	0	0	0	99	0	-
O=C(Nc1ccccc1)C(Cl)C(=O)c1ccccc1 (configuration not stated)	0	0	0	0	0	0
CC(C)(C)OC(=O)NCc1ccccc1/C=C/S(=O)(=O)NCc1ccccc1	-	0	-	-	-	-
CCOC(=O)C(=NC(C)(C)C)NNc1cc(Cl)ccc1Cl	0	0	0	99	0	0
CN1CCN(NC(=O)Nc2ccc([N+](=O)[O-])cc2)CC1	0	0	0	0	0	0
Cc1ccc(/C=C/C(=O)c2ccccc(=O)c2O)cc1C	0	0	-	96	0	0
O=C(c1ccccc1)c1coc2ccc(O)c(Cl)c12	0	0	0	99	0	0
CCCCc1ccc(NC(=O)CSCc2cc(=O)[nH][nH]2)cc1	0	0	0	79	0	0
O=C(C(=O)N1CCN(C(=O)c2cccs2)CC1)c1cccc(C(F)(F)F)c1	-	0	-	-	-	-
Cc1cc(C)c(C(=O)N2CCCC(Nc3ccc(F)cc3)C2)o1 (configuration not stated)	0	0	0	99	0	0
O=C(c1cccc(F)c1F)N(Cc1ccccn1)CC1CCCO1 (configuration not stated)	-	0	-	-	-	-
c1ccc2c(CCNc3ncnc4nc[nH]c34)c[nH]c2c1	0	0	0	97.9	0	0
O=C(C(=O)N1CCC(CNS(=O)(=O)c2cccc3ccccc23)CC1)c1cccs1	-	0	-	-	-	-
COCC(=O)/C=C1\Sc2ccccc2N1C	0	0	0	0	0	0
Cc1occc1-c1nnc(SCC(=O)c2ccccc2)n1CC1CCCO1 (configuration not stated)	0	0	0	98	0	0
Cc1noc(C)c1NC(=O)Nc1ccc2c(c1)C(=O)N(C)[C@H]1CC[C@H](CC(=O)NCc3ccc(Cl)cc3)O[C@@H]1CO2	-	0	-	-	-	-
CCOC(=O)n1ccc(C(=O)Nc2ccccc2F)n1	0	0	0	96	0	0
Cc1ccc(OCCN2C(=O)C(=O)c3cc(C)ccc32)cc1	0	0	0	-	72	0
CCOC(=O)CS(=O)(=O)c1nc(-c2ccc(F)cc2)cc(C(F)(F)F)n1	0	-	0	0	96	0
COc1cc2c(cc1O)CCN(C(=O)CSc1nncn1C)[C@@H]2C	0	0	0	82	0	-
SMILES	GASC-1 inh	SMARCA2 activ	beta cell repl	ALR inh	Exocytosis inh	PfM18AAP inh
CCOC(=O)N1CCN(c2ccc(C(F)(F)F)cn2)CC1	0	7.9	0	-	0	0
CC(=O)Nc1ccc(SCC(=O)c2cc(C)n(CC(F)(F)F)c2C)cc1	0	0	0	-	0	0
Nn1c(SCc2cccc3ccccc23)nnc1-c1cc(-c2ccc(Cl)cc2)n[nH]1	-	0	-	-	-	-
COc1cccc(NC(=O)c2cc3c(=O)n4ccccc4nc3n(CC(C)C)c2=N)c1	0	0	0	-	68	0
CCc1c(C(=O)NNC(=S)Nc2ccc(S(=O)(=O)Nc3ncccn3)cc2)csc1C	0	0	0	98	0	0
Cc1cc(S(=O)(=O)Nc2ccc(N(C)C)cc2)c(C)s1	0	0	0	100	0	0
COc1ccc(NC(=O)N(C)C[C@@H]2OCc3cnnn3CCCC(=O)N([C@@H](C)CO)C[C@@H]2C)cc1	-	0	-	-	-	-
CC(=O)OCC(=O)Nc1ccc(SC(F)F)cc1	0	0	0	99	0	0
COCCCN1CCC2(CCC(c3ccccc3)CC2)C1=O (configuration not stated)	-	0	-	-	-	-

From PubChem BioAssay
